High-throughput results as filed in PubChem BioAssay.
Shown are actives, neighbours in structure and some others; about 3.8% of the full set was active somewhere.
Nrf2 block = Nrf2 qHTS screen for inhibitors. A549 ARE-Fluc reporter, luciferase luminescence, 18-24 h. 2.1% of 360,000 active. AID 504444, 2011. Potency, µM (doses to about 46 µM), for the others: at the top dose activity change, negative = inhibition, usual class: inhibitors; further: on the % scale 0 is the no-effect control and ±100 the full control effect; nearly all actives have a fitted effect of over 60% in size
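Two sequential reads on A549 ARE_Fluc cells exposed to compound for 18-24 h: a CellTiter-Fluor fluorescence read for viability, then a luciferase luminescence read for Nrf2/ARE activity.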
ELG1 repair inh = qHTS screen for small molecules that inhibit ELG1-dependent DNA repair in human embryonic kidney (HEK293T) cells expressing luciferase-tagged ELG1; AID 504467, 2011; HEK293T ELG1-luciferase reporter, luminescence, 16 h; DNA damage induced by 5-fluorouridine; Potency, µM (highest dose often 46.1 µM), for the others: at the highest dose activity change, negative = inhibition, usual class: inhibitors; 2.3% of 330,000 active; further: on the % scale 0 is the no-effect control and ±100 the full control effect; nearly all actives have a fitted effect of over 55% in size
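Quantitative HTS, concentration-response format. 2,000 cells/well co-treated with 5-fluorouridine and compound, 16 hr in 5% CO2 at 37 °C; ONE-Glo luminescence read after 30 min.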
IDH1 R132H inh = qHTS for Inhibitors of mutant isocitrate dehydrogenase 1 (IDH1): qHTS | IDH1-R132H enzyme, NADPH consumption, diaphorase/resazurin fluorescence | Isocitrate dehydrogenase [NADP] cytoplasmic (Homo sapiens), O75874 | 0.093% of 390,000 active | Potency, µM (series often up to 76.6 µM), for inactives: top-dose activity change, negative = inhibition, most hits filed as inhibitors; further: on the % scale 0 is the no-effect control and ±100 the full control effect; nearly all actives have a fitted effect of over 65% in size
Target sequence (O75874 whole entry R132H, stated change not applied): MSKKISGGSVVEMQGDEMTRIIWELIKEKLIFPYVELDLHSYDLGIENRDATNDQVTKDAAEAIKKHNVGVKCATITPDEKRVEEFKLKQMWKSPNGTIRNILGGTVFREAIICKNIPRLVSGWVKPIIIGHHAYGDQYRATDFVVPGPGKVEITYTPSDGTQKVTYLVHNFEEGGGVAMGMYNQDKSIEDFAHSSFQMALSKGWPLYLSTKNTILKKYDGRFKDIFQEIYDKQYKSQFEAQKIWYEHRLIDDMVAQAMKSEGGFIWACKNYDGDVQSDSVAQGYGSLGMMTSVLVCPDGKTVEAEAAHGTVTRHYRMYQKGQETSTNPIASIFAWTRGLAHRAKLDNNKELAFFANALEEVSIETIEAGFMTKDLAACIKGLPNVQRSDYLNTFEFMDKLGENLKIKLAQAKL
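IDH1-R132H (0.5 ug/mL) preincubated 30 min with compound, then NADPH (0.016 mM) and alpha-KG (2 mM) added; 80 min at RT, pH 7.5. Remaining NADPH coupled via diaphorase/resazurin to fluorescence (540/590 nm); concentration-response curves normalized to no-enzyme control.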
Nrf2 ARE act = qHTS of Nrf2 Activators. AREc32 ARE-luciferase reporter (MCF7-derived line), luminescence, 24 h. Potency, µM (highest dose often 46.1 µM), without a hit: top-dose activation, usual class: activators. 0.31% of 410,000 active. AID 624171, 2012; further: % of control where 0% means no effect; nearly all actives have a fitted effect of over 65% in size
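Nrf2 activation is followed as ARE-luciferase induction in the AREc32 line after one day of compound treatment; luminescence is read with Steady-Glo.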
A549 tox = Nrf2 qHTS screen for inhibitors: counterscreen for cytotoxicity; A549 ARE-Fluc cells, CellTiter-Fluor viability, 18-24 h; Potency, µM (top dose mostly 46 µM), for inactives: top-dose activity change, negative = cytotoxicity, actives largely listed as inhibitors; 0.16% of 390,000 active; AID 504648, 2011; further: on the % scale 0 is the no-effect control and ±100 the full control effect
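Cytotoxicity counterscreen: CellTiter-Fluor fluorescence was measured in A549 ARE_Fluc cells after 18-24 h of compound exposure in a concentration series. The subsequent BugLite luminescent read reports ARE-luciferase activity.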
* marks the source's active call; other numbers are inactive results; ? = inconclusive; . = no result shown. The call rests on the fitted dose curve; in most records, active means well fitted curve in the direction sought with a large enough effect; inconclusive means small, poorly fitted or top-dose-only effect, or another doubt; inactive means no such curve, though single readings can be large; an effect the other way counts as inactive or inconclusive. Potency means the concentration at half of the fitted maximal effect.

SMILES	Nrf2 block	ELG1 repair inh	IDH1 R132H inh	Nrf2 ARE act	A549 tox
CC(C)(C)C1CCN2CCC[C@](c3ccccc3)(C1)C2OCCCO (stereo partly drawn)	.	.	.	3.9%	.
Cc1ccnc(NC(=O)c2ccc(Cl)c(S(=O)(=O)N3CCCCC3)c2)c1	?	3.4%	0.4%	0.1%	-15.3%
CCOc1ccccc1NC(=O)NCCn1c(=O)oc2ccc(C)cc21	2.8%	.	16.7%	0.2%	2.6%
COc1ccc(-n2nc(C(=O)NCC(=O)N3CCN(c4ccccc4OC)CC3)c3ccccc3c2=O)cc1OC	-4.6%	16.4µM*	-2.0%	2.2%	-3.1%
CC(C)(C)c1ccc(C(=O)N2CCC2(C)C(=O)Nc2cccc(C#N)c2)cc1 (stereo not drawn)	.	.	.	0.3%	.
CCCCNC(=S)N(Cc1ccco1)Cc1cc2cc3c(cc2[nH]c1=O)OCCO3	0.1%	14.6µM*	0.0%	-0.5%	0.8%
COc1ccc(OC)c(NC(=O)C(C)OC(=O)c2cc3ccccc3[nH]2)c1 (stereo not drawn)	18.4µM*	.	-7.1%	5.6%	2.2%
COCCCn1c(C(=O)NCCN2CCOCC2)cc2c(=O)n3cccc(C)c3nc21	-4.9%	-15.5%	4.3%	0.1%	-5.1%
COc1cc([N+](=O)[O-])ccc1-c1ccc(/C=N/NC(=O)c2ccccc2O)o1	.	14.6µM*	.	.	.
C=CC[C@H](CC(=O)N(CCO)Cc1ccccc1)C(=O)N[C@@H](C)COC(=O)[C@H](CC=C)CC(=O)OC(C)(C)C	7.2%	23.1µM*	3.1%	1.2%	-0.1%
O=C(NCC(c1ccco1)N1CCc2ccccc2C1)c1ccc(Cl)c([N+](=O)[O-])c1 (stereo not drawn)	13.2%	-16.0%	-1.3%	20.6%	-3.7%
CC(C)Cn1c(/C=N/Nc2nc3ccccc3[nH]2)nc2ccccc21	7.31µM*	17.0%	-3.2%	0.4%	-4.1%
CCn1c(=O)n(CC)c2cc(N3CCCC3)c(NC(=O)c3ccccc3OC)cc21	?	?	-13.0%	6.2%	?
Cc1cccc(N2CCN(C(=O)C3CCCN(S(=O)(=O)c4ccc(Br)s4)C3)CC2)c1C (stereo not drawn)	10.3µM*	.	-5.1%	-1.3%	-5.8%
O=S(=O)(Nc1cccc2ncccc12)c1cccs1	20.6µM*	4.11µM*	20.0%	?	?
Cc1csc(NC(=O)Cc2ccc(F)cc2)n1	?	?	5.8%	4.4%	-4.1%
O=C1NC2c3c(Cl)sc(Cl)c3C(=O)C2O1 (stereo not drawn)	8.4%	.	5.7%	15.8µM*	2.8%
CCOC(=O)c1c(-c2ccccc2)oc2ccc(OCc3cccc(Br)c3)cc12	1.8%	.	0.0%	0.5%	-1.0%
Cc1ccc(-c2nnc3c(C(F)(F)F)nc4ccccc4n23)cc1	23.1µM*	7.5%	-0.9%	0.0%	?
O=C(Nc1cccc2cccnc12)OCc1ccccc1	26.7%	.	.	.	1.6%
Cc1ccc(NC(=O)C2CCCN2S(=O)(=O)c2ccc3nc(-c4ccccc4)[nH]c3c2)cc1F (stereo not drawn)	20.6µM*	.	-7.9%	-1.3%	-3.4%
O=S(=O)(Nc1cccc2cccnc12)c1ccc(S(=O)(=O)N2CCCC2)cc1	5.17µM*	-14.9%	-1.5%	?	-10.3%
COc1ccc(-c2csc(NC(=O)c3ccccc3C(=O)O)n2)cc1	-4.0%	20.7%	5.0%	-0.1%	-1.4%
COc1ccc(NC(=O)N(Cc2cccs2)Cc2cc3cc4c(cc3[nH]c2=O)OCO4)cc1	.	20.6µM*	.	.	.
O=S1(=O)Nc2c(ccc3cccnc23)-c2ccccc21	?	?	10.6%	7.08µM*	?
SMILES	Nrf2 block	ELG1 repair inh	IDH1 R132H inh	Nrf2 ARE act	A549 tox
O=C(Nc1ccc2oc(-c3ccncc3)nc2c1)c1ccc(F)cc1	?	?	1.2%	-0.9%	0.1%
C[C@@H]1CN([C@H](C)CO)C(=O)c2cc(NS(=O)(=O)c3ccc(F)cc3)ccc2O[C@@H]1CN(C)Cc1ccc(Cl)c(Cl)c1	18.4µM*	?	4.0%	-3.4%	14.6µM*
Cc1ccc(N2CCN(C(=O)C3CCCN(c4ncnc5c4nc4n5CCCCC4)C3)CC2)c(C)c1 (stereo not drawn)	0.0%	0.5%	-0.2%	-0.4%	11.1%
Nc1c(C(=O)NCc2cccs2)nnn1CC(=O)Nc1cccc(F)c1	?	.	10.9%	-0.4%	0.1%
CC(C)(C)n1nnnc1C(c1cccs1)N(Cc1cccnc1)Cc1ccco1 (stereo not drawn)	0.2%	16.2%	-7.7%	3.2%	-7.5%
COc1cc2c(cc1OC)C(NC(=O)C(F)(F)F)CNC2=O (stereo not drawn)	-16.9%	11.6µM*	0.0%	0.2%	-0.2%
COc1ccc(-c2csc(NC(=O)c3cccc(S(=O)(=O)N4CCN(C)CC4)c3)n2)cc1	14.6µM*	-7.6%	4.2%	2.4%	-12.6%
COc1ccc(S(=O)(=O)NCC(c2ccco2)N2CCN(c3ccccc3F)CC2)cc1C (stereo not drawn)	.	.	12.5%	3.7%	5.5%
COc1ccc(-n2c(/C=C/c3ccccc3F)nc3cc(OC)c(OC)cc3c2=O)cc1Cl	.	.	-16.9%	-0.6%	-4.6%
Cc1ccc(S(=O)(=O)N2CCN(c3nc(-c4cnccn4)nc4ccccc34)CC2)cc1	-10.8%	.	.	.	1.9%
CCC(=O)c1ccc(OC(=O)Cc2ccc(OC)cc2)cc1	0.7%	-4.2%	0.0%	-0.8%	0.0%
CCOC(=O)c1sc(=S)n(C)c1NC(=O)c1cccc(Br)c1	?	13µM*	-3.3%	4.6%	-9.3%
CC(C)(C)c1ccc2c(c1)OC(C(=O)N/N=C/c1ccc([N+](=O)[O-])o1)CO2 (stereo not drawn)	?	?	-20.7%	?	1.3%
COc1ccc(-c2cc(C(=O)NCc3ccco3)c3ccccc3n2)cc1OC	3.1%	.	-5.9%	0.1%	1.4%
Cc1ccc2[nH]c3c(N4CCN(Cc5ccc6c(c5)OCO6)CC4)ncnc3c2c1	.	23.1µM*	.	.	.
Cc1nonc1OCCN1CCN(c2ccc([N+](=O)[O-])cc2)CC1	-22.1%	20.6µM*	-3.0%	3.9%	-17.1%
CCCn1c2ccccc2c2cnn(CC(=O)NCCc3cc(OC)ccc3OC)c(=O)c21	2.1%	.	-6.7%	-0.4%	2.0%
CCCCNc1nccnc1-c1cccc(C=O)c1	.	.	.	-1.4%	.
COc1ccccc1/C=C/C(=O)NCC(=O)N/N=C/c1ccccc1	-14.5%	-6.0%	-10.7%	3.6%	0.9%
CCc1cc2c(cc3c(=O)n(CC(=O)NC(C)C)nc(CC)n32)s1	2.5%	.	-6.8%	-0.3%	-1.0%
